The test relates to Plasmodium falciparum Sir2 (PF13_0152, Sir2A). Nature of the test: pfSir2 binders on small-molecule microarrays, primary screen, biochemical, small-molecule microarray, 635 nm fluorescence (AID 1098).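 Note: score merges spot fluorescence intensity with its signal-to-noise ratio.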 The conditions noted are these: small-molecule microarray binding, fluorescence 635 nm; higher = more signal.
The compound `COC(=O)[C@@]1(Cc2ccccc2)[C@H]2c3cc(C(=O)N4CCCC4)n(Cc4ccccc4)c3C[C@H]2CN1C(=O)c1ccccc1` yielded a composite z-score of 1.1.

As to `CC(C)C[C@@H]1NC(=O)[C@@]23C(=O)N[C@@H](Cc4ccccc4)C2[C@H](C)[C@@]2(C)O[C@H]2C3/C=C/C/C=C\CNC(=O)[C@@H]2CCCN2C1=O` (stereo partly drawn), the composite z-score worked out at 0.324. Compound `COC(=O)[C@@]1(Cc2ccc(OC)cc2)[C@H]2c3cc(C(=O)N4CCCC4)n(CCF)c3C[C@H]2CN1C(=O)c1ccccc1` registered a composite z-score of 1.05. Compound `C=C(/C(=C/C[C@@H](OC(=O)c1ccncc1)c1cccc(OCCO)c1)c1cc(C(=O)OC)ccc1OC)C(C)C` returned a composite z-score of 1.57. The figure for `O=C(CS)NCCCCCNC(=O)[C@@H]1C[C@@H]2C(=O)N3CCC[C@H]3C(=O)N2[C@@H]1c1ccc(O)cc1` is 0.847; for `COc1cccc(C)c1NC(=O)O[C@H]1[C@H](OC(=O)Nc2ccccc2)[C@H](OC(=O)Nc2ccccc2)[C@@H](OC)O[C@@H]1CO` it is 1.1; for `COc1ccc(C#Cc2ccc3c(c2)[C@]2(C(=O)N3)[C@H](C(=O)O)[C@H]3C(=O)O[C@H](c4ccccc4)[C@H](c4ccccc4)N3[C@@H]2c2ccc(OCCO)cc2)cc1` it is 1.48. Turning to `COc1cc2c(cc1OC)CN(C(=O)[C@@H]1[C@H]3C(=O)O[C@H](c4ccccc4)[C@H](c4ccccc4)N3[C@H](c3ccc(O)cc3)[C@@]13C(=O)Nc1ccc(C#CCNC(N)=O)cc13)CC2`, the composite z-score worked out at 0.55.

With `COc1ccc([Si](C)(C)[C@@H]2[C@@H](CCO)O[C@]3(C(=O)N(Cc4cccc(N5C(=O)COc6ccccc65)c4)c4ccccc43)[C@H]2C)cc1`, the composite z-score was found to be 1.35. The figure for `Cc1ccc(-c2cccc(=O)o2)cc1` is -0.466. For `COC(=O)c1ccc(OC)c(/C=C\CC(CCc2ccccc2)OC(C)=O)c1` (stereo not drawn) the value was -0.388. For the compound `C=C(C(=O)CC[C@H](OC(=O)c1cccnc1)c1ccc(OCCO)cc1)C(C)C`, the composite z-score came to 1.56. As to `CCCC=C(CCC)[C@@H](NS(=O)(=O)c1cccc2cccnc12)c1ccc(C(=O)OC)cc1`, the composite z-score was determined as 0.817.

On to `CC(C)CCC[C@@H](C)[C@H]1CC[C@@]2(C)C3=C(CC[C@]12C)[C@@]1(C)CC[C@H](OC(=O)c2ccc(N)cc2)C(C)(C)C1CC3` (stereo partly drawn), for which the composite z-score was found to be 0.347. Take `C[C@H]1ON(c2ccccc2)[C@@H](c2ccccc2)[C@@H]1C(=O)N1C(=O)OC[C@@H]1c1ccccc1`: the composite z-score turned out to be 0.0672.

Take `Cc1ccc(S[C@]2(C(=O)O)CC(=O)N(Cc3ccccc3C(F)(F)F)[C@@H]2c2ccc(CO)cc2)cc1`: the composite z-score is -0.809. The compound `C=CCN1C(=O)[C@@]2(O[C@@H](CCO)[C@H]([Si](C)(C)c3ccc(OC)cc3)[C@H]2C)c2cc(NC(=O)[C@H](C)O)ccc21` returned a composite z-score of 1.53. Regarding `CN1C(=O)C2C=CC(C(O)COCc3ccccc3)N(Nc3ccccc3)C2C1=O` (stereo not drawn), the composite z-score amounted to 0.867. Consider `C=CCC(OC(C)=O)[C@@H]1[C@@H](N(Cc2cc3ccccc3o2)C(=O)Cc2ccc(OC)cc2)c2cc(OCCCO)ccc2N1C(=O)c1ccc(-c2ccccc2)cc1` (stereo partly drawn), for which the composite z-score is -0.297. For `CC1CC/C=C\[C@H]2OC34C=CCN(c5ccc(Cl)cc5)C(=O)[C@H]3N(C(CO)C(C)C)C(=O)[C@]4(C)C2C(=O)O1` (stereo partly drawn), the composite z-score came out at 1.86. In turn, `COCCOC(=O)N1C(=O)[C@@]2(c3cc(C#CC4(O)CCCCCC4)ccc31)[C@H](C(=O)N1CCc3cc(OC)c(OC)cc3C1)[C@H]1C(=O)O[C@H](c3ccccc3)[C@H](c3ccccc3)N1[C@@H]2c1ccccc1OCCO` yielded a composite z-score of 0.517. Consider `CC(C)C(CO)N1C(=O)[C@@H]2[C@H]3C(=O)OCC=C[C@H]3OC23C=CCN(Cn2nnc4ccccc42)C(=O)[C@@H]13` (stereo partly drawn), for which the composite z-score came to 0.335. The figure for `O=C1C2C=CC(C(O)c3ccc(Br)cc3)N(Nc3ccccc3)C2C(=O)N1c1ccccc1` (stereo not drawn) is 0.489; for `CN(C)CCCCNC(=O)[C@H]1C[C@H]2C(=O)N[C@@H](CCCC[N+](C)(C)C)C(=O)N2[C@H]1c1cccc(OCCO)c1` it is 1.57. In the case of `O=C1C2C=CC(C(O)c3ccccn3)N(Nc3ccccc3)C2C(=O)N1c1ccccc1` (stereo not drawn), the composite z-score worked out at 0.687. `COC(=O)[C@@]1(Cc2ccc(OC)cc2)[C@H]2c3cc(C(=O)N(C)C)n(CCF)c3C[C@H]2CN1C(=O)c1ccccc1` had a composite z-score of 1.17. Compound `COC(=O)[C@@]1(Cc2ccccc2N=[N+]=[N-])N=C(c2ccc(OCCCO)cc2)O[C@H]1c1ccccc1` displayed a composite z-score of 1.34. Consider `C=CCC(OC(C)=O)[C@@H]1[C@@H](N(Cc2cccc3ccccc23)C(=O)c2ccc(C)cc2)c2cc(OCCCO)ccc2N1C(=O)c1ccc2ccccc2c1` (stereo partly drawn), for which the composite z-score is -0.269.
